Results: PubChem BioAssay (NCI)
“And” between values parts separate entries of the source, which are not always exact repeats. Identical values can stand only once. The panel holds about 83,000 compounds, 20% with a hit somewhere; the sample as a whole holds those more often.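 For each line, cells grew in 96-well plates with the test compound present at a single concentration for 48 hours.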 The source made the active and inactive calls. How the source made its calls: active means growth percent below 10; inactive means the rest.

How the values were obtained:
Assay in all cases: NCI-60 one-dose screen, 48 h (100 = growth as untreated, 0 = no growth, -100 = all killed)
Conditions in all cases: 10 µM unless noted
[1] = test system: HCT-15 colon
[2] = test system: SNB-75 CNS
[3] = test system: SNB-19 CNS
[4] = test system: U251 CNS
[5] = test system: PC-3 prostate
[6] = test system: SK-MEL-5 melanoma
[7] = test system: UACC-62 melanoma
[8] = test system: LOX IMVI melanoma
[9] = test system: SK-MEL-28 melanoma
[10] = test system: HT29 colon

SMILES | growth [1] | growth [2] | growth [3] | growth [4] | growth [5] | growth [6] | growth [7] | growth [8] | growth [9] | growth [10]
CC[C@H](C)[C@H](NC(=O)[C@H]1CCCCN1C)C(=O)N(C)[C@H](C[C@@H](OC(C)=O)c1nc(C(=O)N[C@@H](Cc2ccccc2)C[C@H](C)C(=O)O)cs1)C(C)C | 9.59% (active) | 31.4% (inactive) | 36.7% (inactive) | 15% (inactive) | 26.1% (inactive) | -71.7% (active) | 52.8% (inactive) | 9.84% (active) | 50.6% (inactive) | 
O=C1CCCCC1CN1CCCCC1 (stereo not given) |  | 109% (inactive) | 108% (inactive) | 100% (inactive) | 97.8% (inactive) | 104% (inactive) | 99.4% (inactive) | 95.4% (inactive) | 106% (inactive) | 85.3% (inactive)
O=CC1(c2ccccc2)CCN(Cc2ccccc2)CC1 | 103% (inactive) | 102% (inactive) | 109% (inactive) | 101% (inactive) | 98.1% (inactive) | 110% (inactive) | 105% (inactive) | 82.8% (inactive) | 112% (inactive) | 
N#CCN(CC#N)[N+](=O)[O-] |  | 89.8% (inactive) | 99.1% (inactive) | 104% (inactive) | 95.4% (inactive) | 103% (inactive) | 98.2% (inactive) | 109% (inactive) | 106% (inactive) | 103% (inactive)
CNC(=O)O/N=C(\SC)C(=O)N(C)C | 105% (inactive) | 101% (inactive) | 106% (inactive) | 101% (inactive) | 85% (inactive) | 109% (inactive) | 111% (inactive) | 90.4% (inactive) | 113% (inactive) | 
C[C@]12CCc3sc(Nc4ccc(OC(F)(F)F)cc4)nc3C1=CC[C@@H]1[C@@H]2CC[C@]2(C)C(=O)CC[C@@H]12 |  | 68.6% (inactive) | 56.5% (inactive) | 34.1% (inactive) | 38.6% (inactive) | 95.9% (inactive) | 63.4% (inactive) | 34.8% (inactive) | 65.3% (inactive) | 13% (inactive)
Cn1cc(C(=O)C[n+]2ccccc2)c2ccccc21 | 110% (inactive) |  |  | 97% (inactive) | 90.4% (inactive) | 97.9% (inactive) | 105% (inactive) | 93.2% (inactive) | 114% (inactive) | 
ClC1OC(Cl)(Cl)C(Cl)(Cl)OC1(Cl)Cl (stereo not given) |  | 88.3% (inactive) | 112% (inactive) | 103% (inactive) | 104% (inactive) | 100% (inactive) | 104% (inactive) | 108% (inactive) | 106% (inactive) | 103% (inactive)
O=C=Nc1ccc(Br)cc1 | 96.5% (inactive) | 99.1% (inactive) | 111% (inactive) | 110% (inactive) |  | 81% (inactive) | 97.4% (inactive) | 106% (inactive) | 110% (inactive) | 
Cc1cc[n+](CCc2ccccc2)cc1 | 109% (inactive) and 106% (inactive) | 96.3% (inactive) and 84.1% (inactive) | 102% (inactive) and 106% (inactive) |  | 101% (inactive) |  | 102% (inactive) and 116% (inactive) |  | 103% (inactive) and 101% (inactive) | 
ClCc1ccc(Cl)c(Cl)c1 | 98.6% (inactive) | 104% (inactive) | 96.6% (inactive) | 100% (inactive) | 91.9% (inactive) | 92.2% (inactive) | 97.9% (inactive) | 104% (inactive) | 111% (inactive) | 
Cc1cc(N(CCCl)CCCl)ccc1/C=N\NC(=O)c1cccnc1 | 93% (inactive) and 85.1% (inactive) | 71.5% (inactive) and 86.4% (inactive) | 94.1% (inactive) and 105% (inactive) | 82.9% (inactive) and 93.2% (inactive) | 84.3% (inactive) and 77.6% (inactive) | 88.8% (inactive) and 79.1% (inactive) | 45% (inactive) and 60.5% (inactive) | 69.4% (inactive) | 108% (inactive) and 97.8% (inactive) | 
C[C@H](O)CCC(=O)c1ccoc1 | 110% (inactive) |  | 100% (inactive) | 102% (inactive) | 95.7% (inactive) | 99.9% (inactive) | 96% (inactive) | 95.5% (inactive) | 115% (inactive) | 
Cc1cc(N(CCCl)CCCl)ccc1C=Nc1ccc(-c2csc(-c3ccccc3)n2)cc1 |  | 84.6% (inactive) | 79.4% (inactive) | 85% (inactive) | 69.6% (inactive) | 80.8% (inactive) | 58.8% (inactive) | 80.2% (inactive) | 105% (inactive) | 112% (inactive)
CC1=C([Te]c2ccccc2)C(=O)c2ccccc2C1=O | -43.6% (active) | -25.6% (active) |  | -30.1% (active) | -30.8% (active) | -95% (active) | -24.9% (active) | -41.7% (active) | -64.4% (active) | 
C[C@]12CC[C@H]3[C@@H](C[C@@H]4SC(Nc5ccccc5)=N[C@@]45C/C(=N/O)CC[C@]35C)[C@@H]1CCC2=O | 44.3% (inactive) | 76% (inactive) | 60.3% (inactive) | 37.5% (inactive) | 60.5% (inactive) | 84.5% (inactive) | 86% (inactive) | -4.53% (active) | 73.3% (inactive) | 
C[C@]12CCc3sc(Nc4ccc(F)cc4F)nc3C1=CC[C@@H]1[C@@H]2CC[C@]2(C)C(=O)CC[C@@H]12 | 7.76% (active) | 69.4% (inactive) |  | 40.7% (inactive) |  | 76.9% (inactive) | 67.6% (inactive) | -49.7% (active) | 84.4% (inactive) | 
CCC1(NC(=O)c2cc(F)c(F)c(F)c2F)C(=O)NC(=O)N(C(C)C)C1=O (stereo not given) | 12.4% (inactive) | 88.4% (inactive) | 92.7% (inactive) | 90.6% (inactive) | 93% (inactive) | 64.7% (inactive) | 48.6% (inactive) | 42% (inactive) | 53.2% (inactive) | 
CCC(=O)C(CC(C)N1CCCCCC1)(c1ccccc1)c1ccccc1 (stereo not given) |  | 115% (inactive) | 95.2% (inactive) | 100% (inactive) | 89.2% (inactive) | 98.2% (inactive) | 94.4% (inactive) | 103% (inactive) | 94.7% (inactive) | 67.1% (inactive)
CNC(=O)Oc1ccc(Cl)cc1SSc1cc(Cl)ccc1OC(=O)NC |  | 86.8% (inactive) | 86.8% (inactive) | 52.7% (inactive) | 73% (inactive) | 43.4% (inactive) | 49.7% (inactive) | 85.8% (inactive) | 82% (inactive) | 106% (inactive)
COc1ccc(N(CC(=O)NCCC[Te]c2ccccc2)C(=O)c2ccccc2)cc1 |  | 69.5% (inactive) |  | 14.4% (inactive) | 7.26% (active) | 55.2% (inactive) | 84.1% (inactive) | 32.8% (inactive) | 145% (inactive) | -25.5% (active)
CN(N)/N=N/c1nc[nH]c1[N+](=O)[O-] |  |  |  |  |  |  | 21.2% [100 µM] (inactive) and -39.8% [100 µM] (active) |  |  | 
CC1(C)N=C(N)N=C(N)N1c1ccc(CCC(=O)Nc2ccc(S(=O)(=O)F)cc2)cc1 |  | 51.8% (inactive) | 55% (inactive) |  | 20.2% (inactive) | 34.8% (inactive) | 26.2% (inactive) | 15.8% (inactive) | 52% (inactive) | 
Cc1ccc(N2CCN(CCC#N)CC2)cc1 |  | 79.5% (inactive) |  | 97.8% (inactive) | 92.5% (inactive) | 82% (inactive) | 98.6% (inactive) | 101% (inactive) | 98.7% (inactive) | 103% (inactive)
O=C(CCCN1CCC2(CC1)C(=O)NCN2c1ccccc1)c1ccc(F)cc1 |  | 109% (inactive) and 105% (inactive) | 98.1% (inactive) and 66.6% (inactive) | 98.6% (inactive) and 78.7% (inactive) |  | 56.9% (inactive) and -23.1% (active) | 102% (inactive) and 65% (inactive) | 103% (inactive) and 67.8% (inactive) | 114% (inactive) and 120% (inactive) | 60.8% (inactive) and 21.9% (inactive)
CCCC1CCCCC12C(=O)NC(=O)NC2=O (stereo not given) |  | 100% (inactive) and 87.2% (inactive) | 96.2% (inactive) and 110% (inactive) | 97.8% (inactive) and 102% (inactive) |  | 95.5% (inactive) and 103% (inactive) | 98.2% (inactive) and 109% (inactive) | 97% (inactive) and 97.1% (inactive) | 103% (inactive) and 114% (inactive) | 97.2% (inactive) and 94.3% (inactive)
O=[N+]([O-])c1ccc2scc3c4ccccc4nc-3c2c1 |  | -42% (active) |  | -92.4% (active) | -53.4% (active) | 8.28% (active) | -61% (active) | -87.1% (active) | -56.1% (active) | -47% (active)
CCOC(=O)C1C(c2ccco2)C2(C#N)C(=N)OC1(C)C2(C#N)C#N (stereo not given) |  |  |  |  |  |  | 62% [100 µM] (inactive) and 20.8% [100 µM] (inactive) |  |  | 
O=NN1CCCCC1 |  | 82.6% (inactive) | 97.8% (inactive) | 111% (inactive) | 110% (inactive) | 106% (inactive) | 97.1% (inactive) | 100% (inactive) | 110% (inactive) | 103% (inactive)
CCOC(=O)C1C(C=C(C)C)C1(C)C (stereo not given) |  |  | 103% (inactive) | 99.3% (inactive) | 93% (inactive) | 109% (inactive) | 99.8% (inactive) | 104% (inactive) |  | 116% (inactive)
